Screening results as filed in PubChem BioAssay.
The sample as a whole holds a higher share of hits than the screen did.
Shiga toxin inh = A qHTS for Small Molecule Inhibitors of Shiga Toxin; Vero cells, Shiga toxin protein synthesis inhibition reporter; inhibition, % at 38.7 µM; 290,000 tested, 9.2% active; in the data active = inhibition mostly above about 28%, no sharp cut-off; inactive = mostly below about 43%
Cycloheximide cs = Cycloheximide Counterscreen for Small Molecule Inhibitors of Shiga Toxin; cell reporter, cycloheximide protein synthesis inhibition counterscreen; max response, %; 300,000 tested, 12% active; in the data active = max response mostly above about 13%, no sharp cut-off; inactive = mostly below about 14%; also: read at 38.3 µM for the half of the compounds with a filed dose
AMA1 RON2 block = qHTS for Inhibitors of AMA1-RON; Towards Development of Antimalarial Drug Lead: Primary Screen; Plasmodium falciparum AMA1 (3D7) - RON2 peptide interaction; Potency, µM (highest dose often 58.2 µM), usual class: inhibitors; AlphaScreen AMA1-biotinylated RON2 peptide binding; 360,000 tested, 0.2% active; active = well fitted inhibition curve with a large enough effect; inconclusive = small, poorly fitted or top-dose-only effect; inactive = no such curve, though single readings can be large or run the other way; also: nearly all actives have a fitted effect of over 45% in size
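AMA1 (3D7) with his tag at 25 nM final met compounds first, then biotinylated RON2 peptide at 25 nM; detection used donor plus acceptor beads, 10 µg/mL apiece, read by AlphaScreen after 30 min at room temperature.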
LASV entry inh = qHTS for Inhibitors of binding or entry into cells for Lassa Virus; Lassa virus pseudotype entry inhibition, cell reporter; Potency, µM (top dose mostly 37.9 µM), actives largely listed as inhibitors; 300,000 tested, 1.2% active; calls by dose curve; tested in HEK293 cells; also: nearly all actives have a fitted effect of over 50% in size
MARV entry inh = qHTS for inhibitors of binding or entry into cells for Marburg Virus | Potency, µM (doses to about 37.8 µM), actives largely listed as inhibitors | 300,000 tested, 1.8% active | Marburg virus pseudotyped entry inhibition, cell reporter; calls by dose curve; tested in HEK293 cells
Hits are given with their value; - = inactive; ? = inconclusive; . = no result given.

SMILES | Shiga toxin inh | Cycloheximide cs | AMA1 RON2 block | LASV entry inh | MARV entry inh
O=C(Nc1ccc(Cn2cccn2)cc1)c1ccc(COc2cccc(Br)c2)cc1 | - | 19 | - | 5.6µM | 0.56µM
CC1CC(C)CN(C(=O)CNC(=O)c2ccc3ccccc3c2)C1 (stereo not given) | - | 18 | - | . | .
Cc1nc2nc(-c3cccs3)cn2nc1C | - | 31 | - | 10µM | ?
Cc1ccc(Sc2ccc(NC(=O)CCl)cc2)cc1C | 18.4 | 11.3 | - | ? | ?
CC(=O)Nc1nc(C)cs1 | - | - | - | - | -
NS(=O)(=O)c1ccc(NC(=O)Nc2ccc3c(c2)OCO3)cc1 | 96 | 41 | - | - | -
CCOc1ccc(/C(O)=C2/C(=O)C(=O)N(CCCn3ccnc3)C2c2cccs2)cc1Cl (stereo not given) | 63.1 | 46.7 | - | - | -
Cc1ccc(C(=O)N/N=C(/CC(=O)c2cccs2)C(F)(F)F)cc1 | - | 23 | - | ? | ?
COc1ccccc1/C=C/C(=O)OCC(=O)NCc1ccc2c(c1)OCO2 | . | . | - | . | .
CC(C)C[C@@H](CSc1ccc(Br)cc1)N1CCN(C)CCC1=O | 57 | 40 | - | . | .
CCc1ccc(-c2nn(-c3ccccc3)cc2C2SCC(=O)N2Cc2ccco2)cc1 (stereo not given) | - | - | - | - | -
Cc1ccc(NC(=O)Nc2cccc3ccccc23)cc1 | - | - | - | . | .
CC(C)(C)C(Cn1ccnc1)NC(=O)c1ccc2nc(C3CC3)oc2c1 (stereo not given) | - | - | - | - | -
Nc1cc2sc(-c3ccc(C(=O)O)cc3)nc2cc1Cl | 31 | 26 | - | 13µM | 13µM
COc1ccc(C(=O)C[C@@H]2OC3CCCCC3N2S(=O)(=O)c2ccc(C)cc2)cc1OC (stereo not given in full) | . | . | - | . | .
COCCC(=O)N1CCC(Oc2ccc(C(=O)N3CCCCCCC3)cc2)CC1 | - | - | - | - | -
CCOC(=O)c1ccc2nc(Nc3nc4ccc(F)cc4s3)sc2c1 | 146.7 | 150.2 | - | - | ?
CCN(CC)C(=O)c1cccc(-c2csc(C(O)c3ccc(F)c(F)c3)n2)c1 (stereo not given) | . | . | - | . | .
c1ccc2nc(OCCN3CC3)ccc2c1 | - | - | - | ? | ?
COCCC(=O)N1CCc2c([nH]c3ccccc23)C1C(C)(C)C (stereo not given) | - | - | - | - | -
Cc1cc(C)nc(N(C#N)CCOc2ccc(Cl)cc2)n1 | 39 | 16 | - | ? | ?
COC(=O)CSc1nc2ccc(C)cc2[nH]1 | - | - | - | - | -
O=C(Nc1cccc(-c2csc(Nc3ccc(Cl)cc3)n2)c1)c1cccc(C(F)(F)F)c1 | 42 | 12 | - | . | .
C(=N\Nc1nc2ccccc2[nH]1)/c1cccc2nccnc12 | - | 31 | - | ? | ?
CCOc1ccc(NC(=O)CN2C(=O)CC(C)Sc3ccccc32)cc1 (stereo not given) | . | . | . | . | -
SMILES | Shiga toxin inh | Cycloheximide cs | AMA1 RON2 block | LASV entry inh | MARV entry inh
CNC(=S)N1CCN(c2nc(-c3ccc(F)cc3)cs2)CC1 | - | 13 | - | . | .
Cc1ccc(C(=O)CCNc2ccc(Cl)cc2)o1 | - | 17 | - | - | ?
COCCn1c(CCC(=O)Nc2ccc(C)c(Cl)c2)nc2cccnc21 | . | . | . | - | -
CCc1nc2ccccc2c(C(=O)OCC(=O)C(C)(C)C)c1C | - | - | - | - | -
CCN(CC)C(=O)Oc1ccc2cc(Br)ccc2c1 | 123 | 28 | - | - | ?
O=C(Nc1ccncc1)c1cc(-c2cccc(Br)c2)nc2ccccc12 | . | . | - | ? | ?
COc1ccc(NC2=C(c3ccc(OC)cc3)C(=O)c3ccccc32)cc1 | - | - | - | - | -
CCc1c(C)nc2cc(-c3ccccc3)[nH]n2c1=O | 35 | 34 | - | - | -
COc1ccc(-n2nnc3c(=O)n(Cc4cc(C)ccc4C)cnc32)cc1 | - | - | - | 1.2µM | -
Cc1cccc(OCC(=O)Nc2cc(C)c(C)cc2O)c1 | - | - | - | - | -
O=C(Nc1cccc(/C=C/c2ccccn2)c1)c1ccc(-n2cncn2)c([N+](=O)[O-])c1 | . | . | - | ? | ?
O=S(=O)(CC(CN1CCCCC1)N1CCCCC1)c1ccc2ccccc2c1 (stereo not given) | - | - | - | ? | 3.5µM
Nc1ccc2nc(SCC(=O)N3CCOCC3)sc2c1 | 71 | 31 | - | ? | ?
Cn1c(Cn2nnc(-c3ccccc3)n2)nnc1SCc1ccccc1Cl | - | - | - | - | -
COc1cccc(NC(=O)COc2ccc(C)cc2)c1 | 62.7 | 36.6 | - | - | -
O=C1C(=Cc2cccc(Cl)c2)CCc2ccccc21 | . | . | - | . | .
CC(C)C(=O)Nc1nc(-c2ccc3c(c2)CCN3C(=O)C2CC2)cs1 | 59 | - | - | . | -
CC1CCc2c(sc(/N=C/N(C)C)c2C#N)C1 (stereo not given) | 60 | 37 | - | - | ?
COc1ccc(-c2cc(C(=O)Oc3ccc(C#N)cc3)no2)cc1 | . | . | . | - | -
CC(=O)N1N=C(c2cccc([N+](=O)[O-])c2)OC1c1ccc(Br)cc1 (stereo not given) | - | - | - | . | .
CCc1ccc2[nH]c(=O)c(CN(Cc3ccccc3)C(=O)Nc3ccccc3OC)cc2c1 | - | - | - | - | ?
O=C(O)CSc1nnc(-c2ccco2)o1 | - | - | - | - | -
COc1cc2c(cc1NC(=O)c1ccncc1)oc1ccccc12 | - | - | - | - | -
CC(=O)Nc1cccc(OCC(=O)Nc2ccc(F)cc2)c1 | - | 15 | - | - | -
O=C(Nc1nccs1)c1ccc(-c2ccc(Cl)cc2Cl)o1 | 49.7 | 26.3 | - | - | -
SMILES | Shiga toxin inh | Cycloheximide cs | AMA1 RON2 block | LASV entry inh | MARV entry inh
Cn1ccsc1=NC(=O)c1ccc(Cl)cc1 | 113.4 | 39.2 | - | - | ?
Cc1ccc(-c2ccc(CCC(=O)O)n2NC(=O)c2cccs2)cc1 | - | 33.9 | - | - | ?
COc1cccc(CNC(=O)CSC2=Nc3ccccc3N=C(c3ccc(F)cc3)C2)c1 | . | . | . | - | .
Nc1ccc2c(c1)COC2=O | 82.6 | 33.5 | - | - | ?
c1ccc(-n2nnc3cnccc32)cc1 | - | 23.6 | - | - | -
O=C(Nc1ccc(S(=O)(=O)N2CCCC2)cc1)c1cncc(Br)c1 | . | . | - | . | .
COc1ccc(/C=C2\SC(=O)N(CCCC(=O)Nc3ccc(C(=O)O)cc3)C2=O)cc1 | . | . | - | . | .
CN1C(=O)/C(=C/c2ccccc2F)Sc2ccc(C(=O)NCC3CCCO3)cc21 (stereo not given) | - | - | - | . | .
COc1ccc(-c2nc(CN3C(=O)CN=C(c4ccccc4)c4ccccc43)c(C)o2)cc1OC | . | . | . | - | -
COC(=O)c1cc(NC(=O)c2nn(C)c3c2CSc2ccccc2-3)cc(C(=O)OC)c1 | . | . | . | - | ?
CSc1nnc(NC(=O)C23CC4CC(CC(C4)C2)C3)s1 | - | 35.8 | - | . | .
COc1ccc(NC(=O)NCc2ccccn2)cc1 | - | - | - | - | -
O=C(COc1coc(CN2CCN(c3ccc(F)cc3)CC2)cc1=O)NCC1CCCO1 (stereo not given) | . | . | - | ? | ?
CCN(CC)c1ccc(C=C2C(=O)OC(c3ccccc3)OC2=O)cc1 (stereo not given) | - | - | - | - | -
O=C(NCc1cccs1)Nc1cccc(Cl)c1 | . | . | - | - | -
